The values below come from PubChem BioAssay (NCI).

Among the test systems are DU-145 prostate; K-562 leukemia; MALME-3M melanoma; MDA-MB-231 breast; RXF 393 renal; SF-268 CNS; SF-295 CNS; SF-539 CNS; UACC-257 melanoma; M14 melanoma.
What all share (experiment): NCI-60 one-dose screen, 48 h (100 = growth as untreated, 0 = no growth, -100 = all killed)
Settings in all cases: 10 µM

The panel holds about 83,000 compounds, 20% with a hit somewhere; the sample as a whole holds those more often.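 Treatment: one concentration, 48 hours, 96-well format. Scoring: percent growth, with anything below 10 considered active.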 A number with no mark means an inactive call. The source made the active and inactive calls.

For `COc1ccsc1/C=N/NC(=O)c1[nH]c2ccc(Br)cc2c1-c1ccccc1`, the growth in the assay with DU-145 prostate was 11.7%; in the assay on K-562 leukemia, 1.22% (active); in the assay on MALME-3M melanoma, 22.3%; in the assay on MDA-MB-231 breast it was 3.17% (active); in the assay on RXF 393 renal it was 30.8%; in the assay with SF-268 CNS it was 17.2%. In addition, the growth in the assay with SF-295 CNS was -7.83% (active); in the assay with SF-539 CNS, -18.5% (active); with UACC-257 melanoma it was 11.4%; with M14 melanoma, 5.95% (active).
For `O=C1Nc2ccc(Cl)cc2/C1=C/c1cccc(OCc2ccccn2)c1`, the growth in the assay on DU-145 prostate was 6.01% (active); with K-562 leukemia, 0.86% (active); with MALME-3M melanoma, -51.9% (active); in the assay on MDA-MB-231 breast, -50.8% (active); in the assay on RXF 393 renal, -31.4% (active); in the assay on SF-268 CNS, 4.23% (active). The growth in the assay on SF-295 CNS is -42.4% (active); with SF-539 CNS it was -64.4% (active); in the assay on UACC-257 melanoma it was -0.118% (active); in the assay on M14 melanoma it was -50.5% (active).
In the case of `C/C(=C\CSc1ccccc1C(=O)O)CCCC(C)CCCC(C)CCCC(C)C` (stereo not given), the growth is 67.1% with DU-145 prostate; 36.2% with K-562 leukemia; 86.4% in the assay with MALME-3M melanoma; 75.9% in the assay with MDA-MB-231 breast; 87.8% in the assay with RXF 393 renal; 51.5% with SF-268 CNS. The growth in the assay with SF-295 CNS is 40.6%; in the assay on SF-539 CNS it was 61.1%; with UACC-257 melanoma, 80.7%; in the assay on M14 melanoma, 60%.
As to `O=C(Nc1nc2ccc([N+](=O)[O-])cc2s1)Nc1ccccc1I`, the growth is 17.9% in the assay with DU-145 prostate; 4.53% (active) with K-562 leukemia; -5.11% (active) in the assay with MALME-3M melanoma; 0.0164% (active) in the assay on MDA-MB-231 breast; -12.7% (active) in the assay on RXF 393 renal; 22% with SF-268 CNS. For the same compound, the growth in the assay on SF-295 CNS was -25.8% (active); in the assay on SF-539 CNS it was -0.233% (active); in the assay on UACC-257 melanoma, -17.8% (active); in the assay on M14 melanoma, 2.29% (active).
Consider `COc1csc(/C=N/NC(=O)c2[nH]c3ccc(Br)cc3c2-c2ccccc2)c1`, for which the growth in the assay with DU-145 prostate is 7.13% (active); in the assay on K-562 leukemia it was 4.06% (active); in the assay on MALME-3M melanoma, 30.9%; in the assay with MDA-MB-231 breast it was 3.77% (active); in the assay on RXF 393 renal it was 23.3%; with SF-268 CNS, 23.5%. Also, the growth is -10.2% (active) with SF-295 CNS, -39.8% (active) in the assay on SF-539 CNS, 34.8% with UACC-257 melanoma and 11.5% in the assay with M14 melanoma.
On to `Nc1n[nH]c2cccc(C#Cc3cccc(NC(=O)Nc4cc(C(F)(F)F)cc(C(F)(F)F)c4)c3)c12`, for which the growth is 7.02% (active) with DU-145 prostate; -57.4% (active) in the assay on K-562 leukemia; -67.6% (active) in the assay with MALME-3M melanoma; -93.4% (active) in the assay with MDA-MB-231 breast; -70.9% (active) in the assay on RXF 393 renal; -2.88% (active) with SF-268 CNS. In addition, the growth with SF-295 CNS is -75.3% (active); in the assay with SF-539 CNS, -73% (active); in the assay on UACC-257 melanoma, -57.3% (active); in the assay with M14 melanoma it was -9.94% (active).
For the compound `Cc1cc2nc3c4ccccc4n(CCO)c3nc2cc1C`, the growth in the assay with DU-145 prostate was 58%; in the assay with K-562 leukemia, 74.4%; in the assay with MALME-3M melanoma it was 37.8%; in the assay on MDA-MB-231 breast, 18.5%; in the assay with RXF 393 renal it was 38.6%; in the assay with SF-268 CNS it was 78.1%. The growth was 66% in the assay with SF-295 CNS, 37.1% in the assay with SF-539 CNS, 91.7% in the assay on UACC-257 melanoma and 84.6% in the assay on M14 melanoma.
On to `CN1C(=O)/C(=C/c2nccs2)SC1=S`, for which the growth with DU-145 prostate was 91.2%; in the assay on K-562 leukemia, 66.8%; in the assay on MALME-3M melanoma, 82.1%; in the assay on MDA-MB-231 breast it was 87.5%; in the assay with RXF 393 renal, 103%; in the assay with SF-268 CNS, 104%. For the same compound, the growth in the assay with SF-295 CNS was 93.2%; in the assay on SF-539 CNS, 95.4%; in the assay with UACC-257 melanoma it was 85.4%; in the assay on M14 melanoma it was 87.2%.
`CN1CCN(c2ccc(C(=O)/C=C/c3ccc(C#N)cc3)cc2)CC1`: the growth with DU-145 prostate is 82.1%; in the assay with K-562 leukemia, 7.48% (active); in the assay with MALME-3M melanoma, 90.4%; with MDA-MB-231 breast, 65.8%; in the assay on RXF 393 renal, 63.9%; in the assay with SF-268 CNS it was 107%. Moreover, the growth with SF-295 CNS was 78.2%; in the assay with SF-539 CNS, 56.3%; with UACC-257 melanoma, 90.4%; in the assay with M14 melanoma, 79.6%.
Take `O=C(O)CCCCCCCCCCN1C(=O)/C(=C/c2cnc(-c3ccc(Cl)cc3)s2)SC1=S`: the growth was 13.2% in the assay on DU-145 prostate; 22.1% in the assay on K-562 leukemia; 80.6% in the assay with MALME-3M melanoma; 48.9% in the assay with MDA-MB-231 breast; 77.4% in the assay on RXF 393 renal; 49.4% in the assay on SF-268 CNS. Also, the growth in the assay with SF-295 CNS was 8.83% (active); in the assay with SF-539 CNS, 36.4%; in the assay on UACC-257 melanoma it was 87.6%; in the assay on M14 melanoma, 16.5%.
`O=C1Nc2cc(-c3ccc(NC(=O)c4cccs4)cc3)ccc2/C1=C/c1ccc[nH]1`: the growth with DU-145 prostate is 32.7%; in the assay on K-562 leukemia, 80.8%; in the assay on MALME-3M melanoma it was 78.2%; in the assay on MDA-MB-231 breast it was 61%; in the assay with RXF 393 renal, 73.9%; in the assay on SF-268 CNS, 73.5%. Besides, the growth with SF-295 CNS is 55.1%; in the assay with SF-539 CNS, 83.9%; with UACC-257 melanoma, 75.2%; in the assay on M14 melanoma, 88.9%.
Take `COc1ccc(CCN2C(=O)/C(=C/c3csc(C#N)n3)SC2=S)cc1OC`: the growth in the assay on DU-145 prostate is -10.9% (active); with K-562 leukemia, 1.08% (active); in the assay on MALME-3M melanoma, 2.58% (active); with MDA-MB-231 breast it was 95.7%; in the assay on RXF 393 renal, -1.04% (active); in the assay with SF-268 CNS it was 99.4%. The growth in the assay on SF-295 CNS was 98.7%; in the assay with SF-539 CNS, -1.47% (active); in the assay with UACC-257 melanoma, 13.4%; in the assay with M14 melanoma, 2.13% (active).
As for `CC1=N/C(=C\c2ccc(N(C)C)cc2)C(=O)N1CCc1ccc(S(N)(=O)=O)cc1`, the growth with DU-145 prostate is 112%; with K-562 leukemia, 90.6%; in the assay with MALME-3M melanoma it was 93.4%; in the assay on MDA-MB-231 breast, 96.4%; with RXF 393 renal, 88.9%; in the assay with SF-268 CNS it was 102%. For the same compound, the growth is 99.7% in the assay with SF-295 CNS, 98% in the assay on SF-539 CNS, 87.1% in the assay with UACC-257 melanoma and 97.3% in the assay on M14 melanoma.
